Experiment [1] in a line: binders of probe aFSTL3 on microarray, primary screen, stem cell growth factor project, biochemical, small-molecule microarray, fluorescence 635/667 (AID 1064).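 Note: measures binding of the biotinylated anti-FSTL3 antibody to printed compounds.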 The settings on record: higher = more signal.
The nature of experiment [2]: binders from COS7 lysate, DM2A8 probe, primary screen, torsin A project, cell lysate, small-molecule microarray, fluorescence 635/667 (AID 1065). The following applies: higher = more signal, COS7 lysate expressing mutant human TOR1A.
A short description of experiment [3]: binders of probe aFGF2 on microarray, primary screen, stem cell growth factor project, biochemical, small-molecule microarray, fluorescence 635/667 (AID 1067).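 Note: measures binding of biotinylated aFGF2 protein to printed compounds on slides; z-score merges feature fluorescence and signal-to-noise across triplicate slides.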 The following applies: higher = more signal.
Experiment [4] in a line: binders of probe aFGF10 on microarray, primary screen, stem cell growth factor project, biochemical, small-molecule microarray, fluorescence 635/667 (AID 1071).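 Note: score merges 667 nm spot intensity and signal to noise from triplicate slides.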 The settings on record: higher = more signal.
In experiment [5] the target is Neurogenic locus notch homolog protein 2 (Homo sapiens) (UniProt Q04721). Briefly: Notch2 binders on small-molecule microarrays, primary screen, biochemical, small-molecule microarray, 635 nm fluorescence, stem cell growth factors (AID 1073). The following applies: Notch2 binding, higher = more signal.
The target of experiment [6] is Pro-neuregulin-1, membrane-bound isoform (Homo sapiens) (UniProt Q02297). Briefly: NRG1 binders on small-molecule microarrays, primary screen, psychiatric disease protein project, biochemical, small-molecule microarray, fluorescence 635/667 (AID 1075).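 Note: score combines 667 nm spot fluorescence with signal to noise.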 The following applies: NRG1 binding, 635 nm fluorescence, higher = more signal.
For experiment [7], the system named is Neuregulin-1 EGF-like domain. Briefly: binders of neuregulin-1 EGF-like domain, primary screen, biochemical, small-molecule microarray, 635 nm fluorescence (AID 1081).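 Note: binding of the protein to compounds printed on small-molecule microarray slides.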 The settings on record: small-molecule microarray binding, higher = more signal.
A short description of experiment [8]: FRG1 promoter luciferase signal modulators, primary screen, FRG1 inhibition for FSHD, cell-based, C2C12 myotubes, firefly/Renilla luciferase, luminescence (AID 1084). The settings on record: higher = more signal, called active from +8 up or from −8 down.
A short description of experiment [9]: binders of probe aFST on microarray, primary screen, stem cell growth factor project, biochemical, small-molecule microarray, fluorescence 635/667 (AID 1086).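 Note: score merges 667 nm fluorescence with signal-to-noise of each printed compound spot.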 The settings on record: higher = more signal.
Experiment [10] is described as follows: binders of probe aHhip on microarray, primary screen, stem cell growth factor project, biochemical, small-molecule microarray, fluorescence 635/667 (AID 1087).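 Note: score merges spot fluorescence at 667nm with spot signal to noise ratio.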 The settings on record: higher = more signal.
Experiment [11] deals with PRMT1 (protein arginine N-methyltransferase 1). The experiment can be described thus: PRMT1 binders on small-molecule microarrays, primary screen, biochemical, small-molecule microarray, 635 nm fluorescence (AID 1088).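 Note: binding of Prmt1 protein to compounds spotted on small-molecule microarray slides.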 The following applies: small-molecule microarray binding, higher = more signal.
Experiment [12] in a line: yeast growth modulation, basal conditions, primary screen, YJM789 clinical isolate, OD600, 24 h (AID 1089).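 Note: growth of clinical yeast isolate S. cerevisiae YJM 789 seeded 1000 cells per well; test concentration not given here.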 The following applies: S. cerevisiae YJM789 growth, higher = more signal, called active from +8 up or from −8 down.
Experiment [13] is described as follows: fission yeast growth modulation, primary screen, strain 972, OD600, 24 h, no modulator (AID 1090).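 Note: basal condition with compound alone and no growth modifier present; test concentration not given here.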 The following applies: S. pombe 972 growth, higher = more signal, called active from +8 up or from −8 down.
Experiment [14] can be described thus: S. cerevisiae growth modulation with rapamycin, primary screen, strain BY4716, OD600, 96 h (AID 1091). Note: test concentration not given here. The settings on record: higher = more signal, called active from +8 up or from −8 down.
For experiment [15], the target named is Torsin-1A-interacting protein 2 (Homo sapiens) (UniProt Q8NFQ8). Briefly: LULL1 binders on small-molecule microarray, primary screen, cell lysate, human LULL1 lysate, 635/667 nm fluorescence (AID 1092).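 Note: probe is lysate of COS7 cells overexpressing human LULL1; score merges per-feature 667 nm fluorescence with signal-to-noise.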 The settings on record: hLULL1 lysate binding, 635 nm fluorescence, higher = more signal.
Experiment [16] can be described thus: E. coli growth modulation, two-sided OD650, primary screen, E. coli filamentation project, strain DRC41, 24 h (AID 1093).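 Note: MC1000 strain lacking acrAB efflux and sulA so SOS filamentation is blocked; test concentration not given here.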 The settings on record: OD650, 24 h, higher = more signal, called active from +8 up or from −8 down.
Experiment [17] is described as follows: small-molecule microarray binders of probe aLefty2, primary screen, biochemical, biotinylated probe, 635/667 nm fluorescence (AID 1094).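 Note: score merges spot fluorescence near 667 nm with spot signal-to-noise ratio.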 The settings on record: higher = more signal.
Experiment [18] relates to Noggin (protein binding on small-molecule microarray). Briefly: Noggin binders on small-molecule microarray, primary screen, biochemical, 635/667 nm fluorescence (AID 1095).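 Note: score merges 667 nm feature fluorescence with signal to noise over triplicate slides.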 The settings on record: 635 nm fluorescence, higher = more signal.
The target of experiment [19] is Neurogenic locus notch homolog protein 3 (Homo sapiens) (UniProt Q9UM47). Briefly: NOTCH3 binders on small-molecule microarray, primary screen, biochemical, 635/667 nm fluorescence (AID 1096). The following applies: NOTCH3 binding, 635 nm fluorescence, higher = more signal.
Experiment [20] is described as follows: small-molecule microarray binders of probe aEGFR, primary screen, biochemical, biotinylated probe, 635/667 nm fluorescence (AID 1097).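 Note: probe is a biotinylated anti-EGFR antibody binding compounds printed on slides; score combines fluorescence near 667 nm and signal to noise of each spot.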 The settings on record: higher = more signal.

Structures are written as SMILES. Calls of active or inactive are those of the source.

Sequence of Neurogenic locus notch homolog protein 2 (Homo sapiens) (Q04721 whole entry, looked up, canonical isoform): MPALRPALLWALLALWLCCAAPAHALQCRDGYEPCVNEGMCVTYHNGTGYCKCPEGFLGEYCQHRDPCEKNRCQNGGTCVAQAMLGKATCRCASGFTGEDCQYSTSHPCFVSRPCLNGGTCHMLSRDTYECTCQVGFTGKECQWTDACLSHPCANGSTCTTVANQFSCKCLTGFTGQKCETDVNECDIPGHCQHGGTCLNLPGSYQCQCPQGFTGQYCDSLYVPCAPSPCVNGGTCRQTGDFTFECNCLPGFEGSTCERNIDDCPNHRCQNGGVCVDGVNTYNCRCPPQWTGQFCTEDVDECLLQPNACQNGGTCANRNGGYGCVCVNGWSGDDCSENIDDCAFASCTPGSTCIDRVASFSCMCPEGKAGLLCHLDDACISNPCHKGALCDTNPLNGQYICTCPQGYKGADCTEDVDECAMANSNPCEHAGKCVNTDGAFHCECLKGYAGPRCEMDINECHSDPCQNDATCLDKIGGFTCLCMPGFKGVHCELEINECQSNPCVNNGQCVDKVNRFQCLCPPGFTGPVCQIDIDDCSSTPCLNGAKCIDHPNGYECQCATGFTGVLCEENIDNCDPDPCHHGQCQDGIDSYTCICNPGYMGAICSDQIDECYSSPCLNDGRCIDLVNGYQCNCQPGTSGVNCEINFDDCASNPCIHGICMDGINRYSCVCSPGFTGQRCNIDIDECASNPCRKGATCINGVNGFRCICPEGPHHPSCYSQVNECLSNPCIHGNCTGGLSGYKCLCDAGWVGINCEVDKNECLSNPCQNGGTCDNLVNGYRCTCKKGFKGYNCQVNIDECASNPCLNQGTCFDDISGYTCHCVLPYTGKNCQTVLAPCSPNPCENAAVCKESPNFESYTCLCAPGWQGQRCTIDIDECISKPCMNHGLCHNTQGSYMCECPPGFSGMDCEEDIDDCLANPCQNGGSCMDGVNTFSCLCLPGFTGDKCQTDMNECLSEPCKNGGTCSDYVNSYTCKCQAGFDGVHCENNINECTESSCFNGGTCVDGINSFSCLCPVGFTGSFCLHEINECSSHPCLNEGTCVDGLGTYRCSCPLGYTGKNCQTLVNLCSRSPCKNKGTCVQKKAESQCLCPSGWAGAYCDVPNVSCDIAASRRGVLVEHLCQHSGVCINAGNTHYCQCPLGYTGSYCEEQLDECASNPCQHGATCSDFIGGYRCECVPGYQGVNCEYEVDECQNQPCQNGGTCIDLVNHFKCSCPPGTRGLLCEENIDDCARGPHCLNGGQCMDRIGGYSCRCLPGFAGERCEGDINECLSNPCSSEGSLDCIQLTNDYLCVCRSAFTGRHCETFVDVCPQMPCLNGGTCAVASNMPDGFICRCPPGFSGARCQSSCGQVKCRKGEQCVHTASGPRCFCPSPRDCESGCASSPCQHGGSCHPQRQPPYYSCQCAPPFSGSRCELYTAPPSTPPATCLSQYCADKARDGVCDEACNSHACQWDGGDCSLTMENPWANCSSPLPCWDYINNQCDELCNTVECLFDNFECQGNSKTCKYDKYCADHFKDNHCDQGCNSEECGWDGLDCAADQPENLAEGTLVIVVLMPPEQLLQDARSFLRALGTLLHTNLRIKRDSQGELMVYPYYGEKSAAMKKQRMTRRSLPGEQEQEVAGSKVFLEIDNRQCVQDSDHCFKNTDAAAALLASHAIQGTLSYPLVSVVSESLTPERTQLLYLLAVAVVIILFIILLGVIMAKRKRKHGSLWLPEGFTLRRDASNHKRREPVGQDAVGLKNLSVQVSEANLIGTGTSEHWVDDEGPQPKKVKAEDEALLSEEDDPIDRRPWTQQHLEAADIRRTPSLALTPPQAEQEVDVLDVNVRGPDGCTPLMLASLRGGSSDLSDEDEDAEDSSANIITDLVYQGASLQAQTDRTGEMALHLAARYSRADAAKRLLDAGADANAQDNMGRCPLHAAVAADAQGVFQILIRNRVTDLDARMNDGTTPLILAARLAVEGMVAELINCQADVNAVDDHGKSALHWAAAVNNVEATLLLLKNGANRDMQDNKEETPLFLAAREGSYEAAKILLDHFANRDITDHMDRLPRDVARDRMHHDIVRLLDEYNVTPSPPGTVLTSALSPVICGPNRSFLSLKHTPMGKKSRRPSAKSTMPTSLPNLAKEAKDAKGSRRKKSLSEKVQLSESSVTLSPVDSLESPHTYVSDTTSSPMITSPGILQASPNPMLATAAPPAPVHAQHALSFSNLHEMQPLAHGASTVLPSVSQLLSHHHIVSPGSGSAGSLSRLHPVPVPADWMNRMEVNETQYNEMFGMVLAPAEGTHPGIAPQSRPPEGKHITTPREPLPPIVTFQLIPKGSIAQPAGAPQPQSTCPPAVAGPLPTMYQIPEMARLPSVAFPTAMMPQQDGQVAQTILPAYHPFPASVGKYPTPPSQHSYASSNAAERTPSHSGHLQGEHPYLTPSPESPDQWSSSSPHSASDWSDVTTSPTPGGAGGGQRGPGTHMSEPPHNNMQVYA
Sequence of Pro-neuregulin-1, membrane-bound isoform (Homo sapiens) (Q02297 whole entry, looked up, the tested form may be a part, canonical isoform): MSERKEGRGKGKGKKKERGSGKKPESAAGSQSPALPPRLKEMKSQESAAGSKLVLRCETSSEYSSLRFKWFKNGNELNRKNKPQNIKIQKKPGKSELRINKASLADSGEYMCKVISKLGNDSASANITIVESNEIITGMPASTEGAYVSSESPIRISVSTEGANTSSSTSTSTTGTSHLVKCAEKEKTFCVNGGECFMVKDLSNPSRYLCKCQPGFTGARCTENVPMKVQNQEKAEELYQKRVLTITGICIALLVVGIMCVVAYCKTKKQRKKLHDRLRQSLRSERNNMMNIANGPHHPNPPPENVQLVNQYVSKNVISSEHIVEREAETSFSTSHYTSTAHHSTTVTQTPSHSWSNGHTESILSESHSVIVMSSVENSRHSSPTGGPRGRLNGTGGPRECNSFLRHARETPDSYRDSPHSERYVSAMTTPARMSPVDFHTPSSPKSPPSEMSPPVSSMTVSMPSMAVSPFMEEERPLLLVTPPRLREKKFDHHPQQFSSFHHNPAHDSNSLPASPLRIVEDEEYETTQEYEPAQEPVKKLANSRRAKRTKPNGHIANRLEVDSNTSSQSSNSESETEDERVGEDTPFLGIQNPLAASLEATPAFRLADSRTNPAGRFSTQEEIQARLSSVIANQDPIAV
Sequence of Torsin-1A-interacting protein 2 (Homo sapiens) (Q8NFQ8 whole entry, looked up): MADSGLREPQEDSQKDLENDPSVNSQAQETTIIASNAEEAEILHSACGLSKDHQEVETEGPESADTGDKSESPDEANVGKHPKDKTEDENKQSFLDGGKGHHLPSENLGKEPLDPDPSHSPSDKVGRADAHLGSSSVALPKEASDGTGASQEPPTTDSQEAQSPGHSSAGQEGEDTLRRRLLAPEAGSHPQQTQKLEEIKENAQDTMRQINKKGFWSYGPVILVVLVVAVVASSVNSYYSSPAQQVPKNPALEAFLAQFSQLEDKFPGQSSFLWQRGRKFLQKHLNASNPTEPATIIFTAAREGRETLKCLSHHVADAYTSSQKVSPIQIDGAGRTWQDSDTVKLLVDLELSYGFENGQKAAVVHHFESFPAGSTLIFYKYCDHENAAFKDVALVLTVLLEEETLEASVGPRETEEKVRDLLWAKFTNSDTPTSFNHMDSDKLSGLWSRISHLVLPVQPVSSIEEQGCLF

For `COc1ccc([Si](C)(C)[C@H]2[C@H](CC(=O)N3CCC[C@H]3CO)O[C@@]3(C(=O)N(Cc4ccc(N5CCOC5=O)cc4)c4ccccc43)[C@@H]2C)cc1`, the composite z-score in [1] was -0.591; in experiment [2] it was 0.582; in experiment [3] it was -0.043; in experiment [4] it was 0.44; in experiment [5], 1.15; in experiment [6], 1.1. Besides, the composite z-score in experiment [7] is 1.21; in experiment [9], 0.268; in experiment [10] it was -0.0237; in experiment [11], 1.56; in experiment [15], 2.31; in experiment [17] it was -0.0063. Besides, the results for the composite z-score in experiment [18], in experiment [19] and in [20] were 1.32, 1.11 and -0.0409, respectively. Further, the z-score in [8] was -4.09 (inactive); in experiment [12], -0.546 (inactive); in [13], 0.0871 (inactive); in experiment [14], -0.38 (inactive); in experiment [16] it was 1.08 (inactive).

Regarding `CCCCCN1CC=CC23O[C@@H]4/C=C\CCC(C)OC(=O)C4[C@H]2C(=O)N(C(CO)C(C)C)[C@@H]3C1=O` (stereo not given in full), the composite z-score in experiment [1] is -1.2; in [2], -0.456; in [3], -0.245; in experiment [4], -0.246; in experiment [5], -0.406; in experiment [6], 1.21. Also, the composite z-score in [7] is 1.38; in experiment [9], -0.592; in experiment [10] it was -0.457; in experiment [11] it was 0.0839; in [15] it was 2.1; in experiment [17] it was -0.506. In addition, the figures for the composite z-score in experiment [18], in [19] and in [20] were -0.087, 0.165 and -0.14, respectively. For the same compound, the z-score in experiment [8] is -0.23 (inactive); in experiment [12], -0.646 (inactive); in experiment [13], -0.957 (inactive); in experiment [14], -1.02 (inactive); in [16], 1.5 (inactive).

With `CCC1=C2CN(Cc3ccccc3)[C@@H](C(=O)Cc3ccccc3)C2C=CCC1` (stereo not given in full), the composite z-score in experiment [1] is -0.317; in experiment [2], -0.756; in experiment [3], -0.0909; in [4], 0.083; in experiment [5], -0.227; in experiment [6], 0.271. Besides, the composite z-score in experiment [7] was 0.441; in experiment [9] it was 0.0633; in [10] it was -0.0994; in experiment [11] it was -0.279; in [15] it was 2.47; in experiment [17], -0.164. Moreover, the composite z-score in experiment [18] is 0.751; in [19], 0.841; in experiment [20], -0.177. In addition, the z-score in experiment [8] was -1.02 (inactive); in experiment [12] it was -0.273 (inactive); in experiment [13], -2.18 (inactive); in [14], -0.728 (inactive); in experiment [16] it was 0.673 (inactive).

In the case of `COC(=O)[C@@]1(Cc2ccc(OC)cc2)[C@H]2c3cc(C(=O)N(C)C)n(Cc4ccc(OC(F)(F)F)cc4)c3C[C@H]2CN1C(=O)c1ccccc1`, the composite z-score was 0.363 in experiment [1]; -0.468 in experiment [2]; -0.121 in [3]; -0.0332 in experiment [4]; 1.58 in experiment [5]; 1.39 in [6]. Besides, the composite z-score in experiment [7] was 1.44; in experiment [9] it was 0.575; in experiment [10], 0.276; in [11], -0.708; in [15] it was 3.39; in [17] it was 0.106. For the same compound, the composite z-score in experiment [18] was -0.588; in experiment [19] it was -0.354; in experiment [20], 0.0139. The z-score was 2.88 (inactive) in experiment [8]; 0.461 (inactive) in [12]; 1.08 (inactive) in experiment [13]; 0.649 (inactive) in experiment [14]; -1.08 (inactive) in [16].

As to `COC(=O)C(CC#Cc1ccc2c(c1)[C@]1(C(=O)N2)[C@H](c2ccc(O)cc2)N2[C@H](c3ccccc3)[C@H](c3ccccc3)OC(=O)[C@H]2[C@@H]1C(=O)NC[C@H](O)c1ccccc1)C(=O)OC`, the composite z-score in experiment [1] is -0.14; in experiment [2], 0.249; in experiment [3], -0.0592; in experiment [4], 1.06; in experiment [5], 0.791; in experiment [6] it was -0.0744. The composite z-score in experiment [7] amounted to 1.4; in experiment [9], 0.257; in experiment [10], 0.0749; in experiment [11] it was 1.55; in experiment [15] it was 1.97; in [17] it was 0.0634. Moreover, the figures for the composite z-score in experiment [18], in experiment [19] and in experiment [20] were 0.668, 1.09 and 0.128, respectively. Besides, the z-score in [8] was 0.798 (inactive); in experiment [12], 0.31 (inactive); in experiment [13], 0.174 (inactive); in experiment [14], -0.131 (inactive); in [16], -0.968 (inactive).

These data come from PubChem BioAssay.
